Unmarked numbers belong to inactive results. A call without a number means that no potency is given here. The source made the active and inactive calls. Calls come from the whole dose curve.
Experiment: qHTS assay to identify small molecule agonists of the sonic hedgehog signaling (Shh) pathway (AID 1259368); note: nearly all actives have a fitted effect of over 15% in size;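 for activity change: NIH/3T3-derived 3T3Gli1-Luc cells carrying a stable Gli1-driven firefly luciferase reporter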
Conditions: NIH/3T3 Gli1-Luc reporter, luciferase, 24 h; series mostly up to 92.4 µM
Source text: National Center for Advancing Translational Sciences [NCATS]
NIH Chemical Genomics Center [NCGC]
U.S. Environmental Protection Agency [EPA]
National Institutes of Environmental Health Sciences [NIEHS]
National Toxicology Program [NTP]
The sonic hedgehog (Shh) pathway is essential for normal embryonic development. Dysregulation of the Shh pathway can cause severe developmental defects in organs. Therefore chemicals that interfere with the pathway are potential developmental toxicants. A cell line designated 3T3Gli1-Luc (DMB/OARSA/CFSAN/FDA, Laurel, MD), a NIH/3T3 derived clone containing stably integrated Gli1-Luc reporter is used to detect chemical interference of the Shh pathway, by changes in the expression of the firefly Luc gene under the control of the Gli1 transcriptional response element. This cell line was used to screen Tox21 libraries for identifying and prioritizing the potential developmental toxicants that interfere Shh pathway.
3T3 Gli1-Luc cells were dispensed at 2,000 per well in 5uL of culture medium into white solid bottom 1536-well plates (Greiner Bio-One, Monroe, NC) using a Multidrop Combi (Thermo Scientific, Waltham, MA) dispenser. The assay plates were incubated at 37 C and 5% CO2 for 4hr, and then 23nL of compounds dissolved in DMSO and positive control were transferred using a Pintool station (Wako, San Diego, CA). The assay plates were incubated at 37C and 5% CO2 for 24hr. For luciferase read, 4uL of Amplite Luciferase reporter gene assay reagent (AAT Bioquest, Inc. Sunnyvale, CA) was added to each well of the assay plates using Flying Reagent Dispenser (FRD, Aurora Discovery, San Diego, CA) and incubated at room temperature for 30min. The luminescence signal was measured using a ViewLux plate reader (Perkin Elmer, Shelton, CT).
Potency is the fitted concentration of half-maximal effect.

SMILES | Potency | activity change
CCOC(=O)CS | inactive | –
C=Cc1ccccc1 | inactive | –
CN(C)CCOc1ccccc1Cc1ccccc1 | inactive | –
Cc1c(N)cccc1N | inactive | –
OC[C@H]1O[C@@H](O[C@H]2[C@H](O)[C@@H](O)[C@H](O)O[C@@H]2CO)[C@H](O)[C@@H](O)[C@H]1O | inactive | –
CCCCC(CC)COC(=O)COc1cc(Cl)c(Cl)cc1Cl (stereo not given) | inactive | –
CC(C)C[C@H](NC(=O)OCC1c2ccccc2-c2ccccc21)C(=O)O | inactive | –
CCCCCCCCc1ccc(S(=O)(=O)O)cc1 | inactive | –
OCc1c2ccccc2cc2ccccc12 | inactive | –
CC1=C2[C@H](/C=C(\C)C(=O)O)CC[C@@H](C)[C@H]2CC1 | inactive | –
CCCCNCCCC | inactive | –
CN(C)C(=O)NC1(c2ccccc2)CCN(CCC[C@]2(c3ccc(Cl)c(Cl)c3)CCCN(C(=O)c3ccccc3)C2)CC1 | – | -5.82% [at 18.9 µM, stronger effect = higher value]
CCN(CC)CCNC(=O)COc1ccc(Cl)cc1 | inactive | –
O=C(Cl)c1cccc([N+](=O)[O-])c1 | inactive | –
O=CCCc1ccccc1 | inactive | –
CC1(C)S[C@@H]2[C@H](NC(=O)C(C(=O)O)c3ccccc3)C(=O)N2[C@H]1C(=O)O (stereo not given in full) | inactive | –
O=C(O)c1cccc(Cl)c1Cl | inactive | –
O=S(=O)(O)C(F)(F)F | inactive | –
CCCCCCn1c(=O)c2c(ncn2C)n(C)c1=O | inactive | –
CN1CCN(N)CC1 | inactive | –

SMILES | Potency | activity change
Cc1ccc(C=O)s1 | inactive | –
CCCCOc1cc(C(=O)NCCN(CC)CC)c2ccccc2n1 | inactive | –
CCN[C@H]1CN(CCCOC)S(=O)(=O)c2sc(S(N)(=O)=O)cc21 | inactive | –
CNCCC(Oc1ccccc1OC)c1ccccc1 (stereo not given) | inactive | –
CC1=CC(=O)CC(C)(C)C1=O | inactive | –
CCCCc1ccc2nc(NC(=O)OC)[nH]c2c1 | inactive | –
COC(=O)/C=C(/C)N | inactive | –
CC(=O)O[C@H]1CC[C@@]2(C)C(=CC[C@@H]3[C@@H]2CC[C@]2(C)C(C(C)=O)=CC[C@@H]32)C1 | inactive | –
c1ccc(CN(CC2=NCCN2)c2ccccc2)cc1 | inactive | –
CCCN(CCC)C(=O)C(CCC(=O)O)NC(=O)c1ccccc1 (stereo not given) | inactive | –
CC(C)C1=CC2=CC[C@@H]3[C@](C)(CCC[C@@]3(C)C(=O)O)[C@H]2CC1 | inactive | –
CCOc1ccc2nc(N)sc2c1 | inactive | –
CC1(C)O[C@@H]2C[C@H]3[C@@H]4CCC5=CC(=O)CC[C@]5(C)[C@@]4(F)[C@@H](O)C[C@]3(C)[C@]2(C(=O)CCl)O1 | 13.3 µM (active) | –
CC(CNC1CCCCC1)OC(=O)c1ccccc1 (stereo not given) | inactive | –
CC(C)(C)c1ccc(OC(=O)c2ccccc2O)cc1 | inactive | –
CC(=O)OC(C)OC(C)=O | inactive | –
C1CSCCS1 | inactive | –
CCCCCCCCCC/C=C/C#N | inactive | –
Cc1c[nH]c(=S)[nH]c1=O | inactive | –
CCC1(C)NC(=O)NC1=O (stereo not given) | inactive | –

From PubChem BioAssay (Tox21)
